Nrf2 ARE act = qHTS of Nrf2 Activators | Potency, µM (top dose mostly 46.1 µM), for inactives: at the top dose activation, most hits filed as activators | actives 0.31% (n = 410,000) | AREc32 ARE-luciferase reporter (MCF7-derived line), luminescence, 24 h; further: potency means the concentration at half of the fitted maximal effect; % of control where 0% means no effect; nearly all actives have a fitted effect of over 65% in size
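AREc32_Fluc, 1000 cells/well, OPTI-MEM + 5% FBS, o/n 37 deg C 5% CO2; 23 nL cpd by pin tool, 24 hr; Steady-Glo 30 min RT, luminescence.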
Nrf2 block = Nrf2 qHTS screen for inhibitors. A549 ARE-Fluc reporter, luciferase luminescence, 18-24 h. Potency, µM (highest dose often 46 µM), for the others: at the top dose activity change, negative = inhibition, hits mostly inhibitors. actives 2.1% (n = 360,000); further: potency means the concentration at half of the fitted maximal effect; on the % scale 0 is the no-effect control and ±100 the full control effect; nearly all actives have a fitted effect of over 60% in size
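A549 ARE_Fluc cells, 5000/well, 5% FBS OPTI-MEM; compounds in dose-response, 18-24 h at 37 °C/5% CO2; CellTiter-Fluor viability read (Ex 405/Em 525), then BugLite luciferase luminescence = Nrf2 activity.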
miR-21 act = qHTS Assay for Modulators of miRNAs and/orActivators of miR-21; HeLa miR-21 FLuc reporter, luciferase, 48 h; Potency, µM (titrated, usually from 38.3 µM), for the others: at the top dose activity change, positive = activation, actives largely listed as activators; 340,000 tested, under 10 active;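 further: % of control where 0% means no effect; miR-21 action dims this reporter so a rising signal means less miR-21 action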
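Using DMEM plus 10% FBS, HeLa miR-21-FLuc cells are incubated with test compounds (final up to about 40uM) for 48 hours; firefly luciferase signal is then imaged following reagent-mediated lysis.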
IL2 activator = qHTS of IL-2 Activators; activation, % (series mostly up to about 46 µM); AID 652025, 2013; IL-2 activation reporter assay, cell-based qHTS; stimulated with anti-CD3/CD4/CD28 beads; in transgenic mouse T cells; actives 0.065% (n = 360,000); in the data active means activation above about 50%; inconclusive means mostly about 30% to 49%; further: 0% is about no effect
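Using fluorescent plate cytometry, EGFP and DsRed are detected in transgenic mouse T cells stimulated 18 h at 37 degrees C with antibody-coated beads after 60 min compound pretreatment.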
ClpP mod = qHTS Assay for Activators of ClpP; purified B. subtilis ClpP, FRET peptide cleavage, 20 min; AID 651965, 2013; Potency, µM (doses to about 57.5 µM), without a hit: at the highest dose activity change, negative = active; ATP-dependent Clp protease proteolytic subunit (Bacillus subtilis (strain 168)), P80244; actives 1.9% (n = 340,000); active means well fitted falling curve with a large enough effect; inconclusive means small, poorly fitted or top-dose-only effect; inactive means no such curve, though single readings can be large or run the other way; further: potency means the concentration at half of the fitted maximal effect; the source files actives as falling curves though it sought activators and does not explain the sign; nearly all actives have a fitted effect of over 65% in size
Target sequence (P80244 whole entry, looked up): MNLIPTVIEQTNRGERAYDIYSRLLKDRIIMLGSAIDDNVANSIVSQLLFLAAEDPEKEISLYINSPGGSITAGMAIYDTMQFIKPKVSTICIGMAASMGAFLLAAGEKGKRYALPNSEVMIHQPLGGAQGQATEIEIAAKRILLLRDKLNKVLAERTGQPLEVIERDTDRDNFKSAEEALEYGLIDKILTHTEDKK
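ClpP 10 microg/mL final, pH 8 Tris/KCl buffer with BSA, glycerol, Tween-20; compound pinned in; FRET-FV substrate; RT 20 min; Ex320/Em430; ΔFRET vs ADEP 5.8 microM, DMSO, no enzyme.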
A549 tox = Nrf2 qHTS screen for inhibitors: counterscreen for cytotoxicity | A549 ARE-Fluc cells, CellTiter-Fluor viability, 18-24 h | Potency, µM (highest dose often 46 µM), for the others: top-dose activity change, negative = cytotoxicity, actives largely listed as inhibitors | actives 0.16% (n = 390,000); further: potency means the concentration at half of the fitted maximal effect; on the % scale 0 is the no-effect control and ±100 the full control effect
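A549 ARE_Fluc cells in 5% FBS OPTI-MEM were exposed to compounds in concentration-response for 18-24 h at 37 deg C. Viability was read by CellTiter-Fluor fluorescence (Ex 405/Em 525) after 30 min, before the luciferase read.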
Starred values were filed as active, the others as inactive; ? = inconclusive; . = no result given. Sampled rows, rich in hits. Any-hit rate of the full collection: about 3.7%. Unless noted, the call rests on the fitted dose curve; in most records, active means well fitted curve in the direction sought with a large enough effect; inconclusive means small, poorly fitted or top-dose-only effect, or another doubt; inactive means no such curve, though single readings can be large; an effect the other way counts as inactive or inconclusive.

SMILES	Nrf2 ARE act	Nrf2 block	miR-21 act	IL2 activator	ClpP mod	A549 tox
COc1ccc(C2C(=O)N(C3CCCCCC3)CC(=O)N2Cc2ccc(C)cc2)cc1OC (stereo unspecified)	0%	.	-4%	.	0%	11%
CCn1c(/C=C/c2ccccc2)nc2ccccc2c1=O	3.5µM*	-13%	-1%	1	-2%	1%
Cc1ccc(NC(=O)CN2CCc3cc4c(cc3C2)OCCCO4)cc1	0%	-5%	-9%	-2	0%	5%
O=C(CSc1ccc(-c2ccccn2)nn1)Nc1ccc(F)c(F)c1	4%	3.3µM*	-12%	0	0%	-8%
COc1ccc(NC(=O)c2sc3nc4n(c(=O)c3c2C)CCC4)c(OC)c1	-1%	?	-16%	.	-2%	0%
CN(C)c1ccc(/C=C/c2ccnc3ccccc23)cc1C=O	.	.	.	.	0%	.
O=C(Nc1ccc(S(=O)(=O)N2CCN(Cc3ccccc3)CC2)cc1)c1cnccn1	0%	4.1µM*	3%	-2	-4%	-13%
CCOc1ccc(-c2noc(CCC(=O)O)n2)cc1	-3%	3.3µM*	?	-3	-1%	5%
CCOC(=O)c1[nH]c2cc(OC)c(OC)cc2c1NC(=O)C(C)N1CCN(Cc2ccccc2)CC1 (stereo unspecified)	0%	-3%	10%	-3	32µM*	-6%
COc1ccccc1NS(=O)(=O)c1cc(NC(=O)c2ccncc2)ccc1N1CCCC1	2%	21µM*	3%	-1	.	-16%
CC12CCC(C/C1=N\N=C1\NC(=O)/C(=C\c3cccc(Br)c3)S1)C2(C)C (stereo unspecified)	7%	18µM*	-9%	0	0%	?
O=C(Nc1ncc2c(n1)-c1ccccc1CC2)c1ccccc1	7.9µM*	6%	-17%	-4	1%	-3%
O=C(O)COc1ccc2c3c(c(=O)oc2c1)CCCC3	0%	1%	-1%	1	.	1%
Cc1ccc(-c2csc(=Nc3cccnc3)n2CCCn2ccnc2)cc1C	0%	18µM*	?	-1	-1%	-6%
O=c1oc(CCO)cc2ccc(C#Cc3ccsc3)cc12	2.5µM*	1%	.	0	5%	-3%
O=C(Nc1ccc2[nH]c(=O)[nH]c2c1)c1ccc([N+](=O)[O-])o1	13µM*	18%	.	2	-4%	-1%
COc1ccc(CNCCSc2nnnn2-c2ccccc2)c(OC)c1	0%	14%	-6%	.	-4%	13%
O=C(Nc1ccccc1F)c1cc(Cl)sc1Cl	?	?	-33%	-3	0%	6%
CCn1nc(-c2ccccc2)c(-c2ccccc2)c(C(=O)Nc2nc(C)c(C(=O)N(C)C)s2)c1=O	1%	10%	6%	.	0%	-3%
CCOc1ccc(NC(=S)NC(=O)/C=C/c2ccc(OC)c(OC)c2)c([N+](=O)[O-])c1	-1%	21µM*	-5%	1	8%	?
CCn1nc(C)c(CCN(C)C(=O)Nc2cc(OC)c(OC)c(OC)c2)c1C	0%	.	0%	.	-1%	-5%
COc1ccccc1NC(=O)Nc1ccc(Cl)c(S(=O)(=O)Nc2ccccc2OC)c1	-1%	?	21%	0	-3%	-7%
CCc1ccccc1N1C(=O)N(Cc2ccccc2C)c2ccccc2S1(=O)=O	0%	.	25%	.	0%	-8%
CCN(CC)S(=O)(=O)c1ccc(NC(=O)c2c(C)oc3ncnc(N4CCCCC4)c23)cc1	0%	?	11%	.	2%	10%

Compound activity: PubChem, National Center for Advancing Translational Sciences (NCATS)
